Several values for one entry are separate records, joined by “and”; a condition that tells them apart may be missing. Equal entries are not always repeated. Inconclusive results are not listed. The source holds several records for some structures; these can differ, active in one and inactive in another. Activity calls are given as the source filed them. Unless noted, calls follow the shape of the dose curve; as a rule, active = well fitted curve in the direction sought with a large enough effect in the repeat runs; inconclusive = weak or mixed curves; inactive = no such curve, though single readings can be large; an effect the other way counts as inactive or inconclusive.
Columns and labels:
[1] = qHTS assay for small molecule agonists of the p53 signaling pathway (AID 651631; calls by dose curve; also: nearly all actives have a fitted effect of over 15% in size; also: potency is read from the fitted curve at half-maximal effect)
Procedure, shortened: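 HCT-116 p53RE-bla reporter line, 16 h compound treatment at 37 °C, then fluorescence after 2 h with B/G FRET substrate.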

[2] = qHTS assay for small molecules that induce genotoxicity in human embryonic kidney cells expressing luciferase-tagged ATAD5 (AID 651632); also: nearly all actives have a fitted effect of over 15% in size
Procedure, shortened: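 Quantitative HTS in HEK293T expressing luciferase-tagged ATAD5, whose levels rise upon DNA damage. Exposure ran 16 hr at 37C and 5% CO2, with luminescence read 30 min after Amplite addition at room temperature.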

[3] = qHTS assay for small molecule agonists of the p53 signaling pathway - cell viability (AID 651633; calls by dose curve; also: nearly all actives have a fitted effect of over 30% in size; also: potency is read from the fitted curve at half-maximal effect)
Procedure, shortened: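 p53RE-bla cells, seeded at 4,000 per well and rested 5 h at 37 C/5% CO2, received compounds in DMSO for 16 h at 37 C. CellTiter-Glo was then added, and luminescence was read after 30 min at room temperature to gauge cytotoxicity.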

[4] = qHTS assay for small molecules that induce genotoxicity in human embryonic kidney cells expressing luciferase-tagged ATAD5 - cell viability (AID 651634; calls by dose curve; also: nearly all actives have a fitted effect of over 25% in size; also: potency is read from the fitted curve at half-maximal effect)
Procedure, shortened: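 After 15.5 hr incubation with compound at 37C, 5% CO2, HEK293T ATAD5-luciferase cells received CellTiter-Fluor reagent; fluorescence intensity was quantified following 30 min at 37C.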

[5] = qHTS assay for small molecule disruptors of the mitochondrial membrane potential - cell viability (AID 720634; calls by dose curve; also: nearly all actives have a fitted effect of over 20% in size; also: potency is read from the fitted curve at half-maximal effect)
Procedure, shortened: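 ATP-based luminescent viability readout (CellTiter-Glo, 30 min, room temperature) in HepG2 cells multiplexed with the m-MPI membrane potential dye; compound exposure lasted 1 hr at 37 C.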

[6] = qHTS assay to test for compound auto fluorescence at 590 nm (red) in HepG2 cells (AID 720674)
Procedure, shortened: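 Rose Bengal sodium served as the red fluorophore standard. HepG2 monolayers (overnight attachment, MEM with 10% FBS) were exposed to test compounds for 1 hr at 37 C and read at Ex 540/Em 590 nm.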

[7] = qHTS assay to test for compound auto fluorescence at 460 nm (blue) in HEK293 cells (AID 720678)
Procedure, shortened: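 After cell attachment (4-5 hr, 37C), compounds were pinned onto HEK293 monolayers in 10% dialyzed FBS medium. The blue channel (405/460 nm) was read following overnight culture. Equivalency was calculated against triamterene.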

[8] = qHTS assay to test for compound auto fluorescence at 590 nm (red) in HEK293 cells (AID 720679)
Procedure, shortened: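 Plates of HEK293 cells (10% dialyzed FBS) are treated with 23 nL compound or DMSO vehicle after a 4-5 hr attachment period, incubated overnight at 37C, and read for red fluorescence at 540/590nm.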

[9] = qHTS assay to test for compound auto fluorescence at 535 nm (green) in HEK293 cells (AID 720680)
[10] = qHTS assay to test for compound auto fluorescence at 535 nm (green) in HEK293 cell free culture (AID 720682)
Procedure, shortened: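 Steps: dispense DMEM/10% FBS into empty wells; pin in compound or DMSO; measure fluorescence at 485/535 nm. Values are fluorescein equivalents.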

[11] = qHTS assay to test for compound auto fluorescence at 590 nm (red) in HEK293 cell free culture (AID 720683)
Procedure, shortened: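 Tox21 10K library compounds were pinned into cell-free DMEM with 10% FBS and fluorescence was read at excitation 540 nm. Activity is expressed as Rose Bengal sodium equivalency.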

[12] = qHTS assay to test for compound auto fluorescence at 590 nm (red) in HepG2 cell free culture (AID 720684)
Procedure, shortened: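 Ex 540 / Em 590 nm read of compound in cell-free MEM (10% FBS). Rose Bengal sodium reference.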

[13] = qHTS assay to test for compound auto fluorescence at 460 nm (blue) in HepG2 cell free culture (AID 720685)
Procedure, shortened: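 Cell-free plates of MEM plus 10% FBS received 23 nL compound or DMSO vehicle; blue-channel (405/460 nm) intensity scored against triamterene as reference fluorophore.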

[14] = qHTS assay to test for compound auto fluorescence at 535 nm (green) in HepG2 cell free culture (AID 720686)
[15] = qHTS assay to test for compound auto fluorescence at 460 nm (blue) in HepG2 cells (AID 720687)
Procedure, shortened: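 Cells (2,000/well in MEM with 10% FBS) attached overnight at 37 C, then were exposed to compound or DMSO for 1 hr at 37 C, 5% CO2. Fluorescence read at Ex/Em 405/460 nm, expressed as triamterene-equivalent signal.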

[16] = target: Glucocorticoid receptor (Homo sapiens) (UniProt P04150); test: qHTS assay to identify small molecule agonists of the glucocorticoid receptor (GR) signaling pathway (AID 720691; active = well fitted activation curve with a large enough effect in the signal ratio in the repeat runs, not every such curve was filed as active; the % refers to the signal ratio); settings: GR-bla HeLa, beta-lactamase reporter ratio, 18 h; activation: at 62.4 µM (top of the series)
Procedure, shortened: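 Cells: GR-bla HeLa, endogenous GR with stably integrated GRE-beta-lactamase reporter. Treatment 18 h, 37 C, compounds delivered in DMSO. Detection via LiveBLAzer B/G FRET substrate, 2 h RT, fluorescence intensity.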

[17] = qHTS assay to test for compound auto fluorescence at 535 nm (green) in HepG2 cells (AID 720675)
[18] = qHTS assay for small molecule disruptors of the mitochondrial membrane potential (AID 720635); also: potency is read from the fitted curve at half-maximal effect
Procedure, shortened: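 HepG2 cells (2,000/well) attached overnight at 37C, then took compound for 1 hr at 37C, 5% CO2. Mito-MPS dye was added for 30 min; fluorescence was read at 490/535 nm (monomers) and 540/590 nm (aggregates).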

[19] = qHTS assay to test for compound auto fluorescence at 460 nm (blue) in HEK293 cell free culture (AID 720681)
Procedure, shortened: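 Test compounds were pinned into cell-free culture medium (DMEM with 10% FBS) and fluorescence was read directly at Ex/Em 405/460 nm. Signals were expressed as fluorescence equivalents of triamterene, with DMSO vehicle as control.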

[20] = target: Glucocorticoid receptor (Homo sapiens) (UniProt P04150); test: qHTS assay to identify small molecule antagonists of the glucocorticoid receptor (GR) signaling pathway (AID 720692; active = well fitted inhibition curve with a large enough effect in the signal ratio in the repeat runs, not every such curve was filed as active; the % refers to the signal ratio; also: potency is read from the fitted curve at half-maximal effect)
Procedure, shortened: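 Quantitative HTS in antagonist format: HeLa cells expressing endogenous GR and a stably integrated GRE-bla reporter, stimulated with 5 nM dexamethasone (final) alongside test compounds for 18 h.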
% is scaled to controls: 0 for no effect and ±100 for the full control effect.

Sequence of Glucocorticoid receptor (Homo sapiens) (P04150 whole entry, looked up): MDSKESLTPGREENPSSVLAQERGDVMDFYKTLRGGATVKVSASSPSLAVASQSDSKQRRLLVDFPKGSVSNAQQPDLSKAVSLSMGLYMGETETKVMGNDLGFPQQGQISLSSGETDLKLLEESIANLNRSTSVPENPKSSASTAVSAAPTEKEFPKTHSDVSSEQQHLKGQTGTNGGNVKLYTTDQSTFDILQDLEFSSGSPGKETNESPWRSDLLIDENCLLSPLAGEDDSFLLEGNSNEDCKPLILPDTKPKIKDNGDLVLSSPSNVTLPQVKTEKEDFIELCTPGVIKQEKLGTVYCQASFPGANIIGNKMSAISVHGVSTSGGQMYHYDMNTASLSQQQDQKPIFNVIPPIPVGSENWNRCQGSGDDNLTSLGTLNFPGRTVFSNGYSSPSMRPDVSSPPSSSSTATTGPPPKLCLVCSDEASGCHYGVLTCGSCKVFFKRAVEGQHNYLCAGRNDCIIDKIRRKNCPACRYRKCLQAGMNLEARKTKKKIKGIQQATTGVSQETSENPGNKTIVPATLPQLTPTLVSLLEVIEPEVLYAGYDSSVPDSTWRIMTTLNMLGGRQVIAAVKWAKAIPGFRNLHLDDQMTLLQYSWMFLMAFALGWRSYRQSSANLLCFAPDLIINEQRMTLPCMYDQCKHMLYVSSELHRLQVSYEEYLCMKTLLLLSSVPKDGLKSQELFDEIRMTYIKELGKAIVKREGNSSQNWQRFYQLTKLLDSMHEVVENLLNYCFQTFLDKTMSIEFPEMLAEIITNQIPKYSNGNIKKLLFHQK

N[C@@H](CSSC[C@H](N)C(=O)O)C(=O)O
inactive: Potency [1] | Potency [2] | Potency [3] | Potency [4] | Potency [5] | Potency [6] | Potency [7] | Potency [8] | Potency [9] | Potency [10] | Potency [11] | Potency [12] | Potency [13] | Potency [14] | Potency [15] | Potency [16]

C(=C/c1ccccc1)/c1ccccc1
inactive: Potency [1] | Potency [2] | Potency [3] | Potency [4] | Potency [5] | Potency [6] | Potency [17] | Potency [7] | Potency [8] | Potency [10] | Potency [11] | Potency [12] | Potency [13] | Potency [14] | Potency [15]

CNC(=O)c1cc(Oc2ccc(NC(=O)Nc3ccc(Cl)c(C(F)(F)F)c3)cc2)ccn1
inactive: Potency [2] | Potency [6] | Potency [17] | Potency [7] | Potency [8] | Potency [9] | Potency [10] | Potency [11] | Potency [12] | Potency [13] | Potency [14] | Potency [15]
active: Potency [1] 5.96 µM | Potency [3] 5.96 µM | Potency [4] 16.8 µM | Potency [18] 0.88 µM

Oc1c(Br)cc(Br)c2cccnc12
inactive: Potency [2] | Potency [4] | Potency [5] | Potency [6] | Potency [17] | Potency [8] | Potency [9] | Potency [19] | Potency [11] | Potency [12] | Potency [13] | Potency [14] | Potency [15]
active: Potency [1] 5.96 µM | Potency [3] 6.68 µM

CC(CN(C)C)CN1c2ccccc2CCc2ccccc21 (stereo unspecified)
inactive: Potency [2] | Potency [3] | Potency [4] | Potency [5] | fluorescence, relative to Rose Bengal [6] 0.485% [at 18.6 µM] | fluorescence, % of triamterene [7] -0.0464% [at 18.6 µM] | fluorescence, % of fluorescent control [8] -0.076% [at 18.6 µM] | fluorescence, % of fluorescein [9] 0.0583% [at 18.6 µM] | fluorescence, % of fluorescent control [19] 0.133% [at 18.6 µM] | activity change [10] -0.0046% [at 18.6 µM, stronger effect = higher value] | fluorescence, % of fluorescent control [11] 0.264% [at 18.6 µM] | fluorescence, % of Rose Bengal [12] 0.0079% [at 18.6 µM] | fluorescence, % of fluorescent control [13] 0.118% [at 18.6 µM] | fluorescence, % of fluorescein control [14] -0.0071% [at 18.6 µM] | fluorescence, % of fluorescent control [15] -0.0977% [at 18.6 µM]

CN(C)CCOC(c1ccccc1)c1ccccc1 (tested in a mixture with another compound)
inactive: Potency [2] | Potency [3] | Potency [4] | Potency [5] | Potency [6] | Potency [7] | Potency [8] | Potency [9] | Potency [19] | Potency [10] | Potency [11] | Potency [12] | Potency [13] | Potency [14] | Potency [15] | Potency [16]

CCCCCCC(C)Nc1ccc(Nc2ccccc2)cc1 (stereo unspecified)
active: Potency [3] 54.5 µM | Potency [18] 30.6 µM | Potency [20] 43.6 µM
inactive: Potency [2] | Potency [4] | Potency [6] | Potency [17] | Potency [7] | Potency [8] | Potency [9] | Potency [19] | Potency [11] | Potency [12] | Potency [13] | Potency [14] | Potency [15]

CCCSS/C(CCO)=C(\C)N(C=O)Cc1cnc(C)nc1N
inactive: Potency [2] | Potency [3] | Potency [4] | Potency [5] | Potency [18] | Potency [6] | Potency [7] | Potency [8] | Potency [9] | Potency [19] | Potency [11] | Potency [12] | Potency [13] | Potency [14] | Potency [15]

Nc1ncnc2c1ncn2[C@@H]1O[C@H](COP(=O)(O)O)[C@@H](O)[C@H]1O
inactive: Potency [2] | Potency [3] | Potency [4] | Potency [5] | Potency [6] | Potency [17] | Potency [7] | Potency [8] | Potency [9] | Potency [19] | Potency [10] | Potency [11] | Potency [12] | Potency [13] | Potency [14] | Potency [15] | Potency [16]

COc1ccccc1OCCNCC(O)COc1cccc2[nH]c3ccccc3c12 (stereo unspecified)
active: Potency [18] 23.7 µM
inactive: Potency [2] | Potency [3] | Potency [4] | Potency [5] | Potency [6] | Potency [17] | Potency [7] | Potency [8] | Potency [11] | Potency [12] | Potency [13] | Potency [14] | Potency [15] | Potency [16]

CCCCCCCOC(=O)c1ccc(O)cc1
active: Potency [5] 27.3 µM | Potency [18] 8.64 µM and 8.63 µM
inactive: Potency [2] | Potency [4] | Potency [6] | Potency [17] | Potency [8] | Potency [9] | Potency [19] | Potency [11] | Potency [12] | Potency [13] | Potency [14] | Potency [15]
inactive and 61.1 µM (active): Potency [3]

COc1cc(C(=O)NS(=O)(=O)c2ccccc2C)ccc1Cc1cn(C)c2ccc(NC(=O)OC3CCCC3)cc12
inactive: Potency [2] | Potency [4] | Potency [5] | Potency [6] | Potency [17] | Potency [7] | Potency [8] | Potency [9] | Potency [10] | Potency [11] | Potency [12] | Potency [13] | Potency [14] | Potency [15] | Potency [16]
active: Potency [3] 5.96 µM | Potency [18] 9.44 µM | Potency [20] 12 µM

O=Cc1ccc(F)cc1
inactive: Potency [2] | Potency [3] | Potency [4] | Potency [5] | Potency [6] | Potency [17] | Potency [7] | Potency [8] | Potency [19] | Potency [11] | Potency [12] | Potency [13] | Potency [14] | Potency [15] | Potency [16] | Potency [20]

CCN(CC)CCCN(c1ccccc1)C1Cc2ccccc2C1
inactive: Potency [2] | Potency [6] | Potency [17] | Potency [7] | Potency [8] | Potency [9] | Potency [19] | Potency [10] | Potency [11] | Potency [12] | Potency [13] | Potency [14] | Potency [15]
active: Potency [3] 13.3 µM | Potency [4] 23.7 µM | Potency [5] 29.8 µM
